For experiment [1], the target named is T1, Interleukin-1 receptor-associated kinase 4 (Homo sapiens) (UniProt Q9NWZ3).
T1 sequence (whole entry): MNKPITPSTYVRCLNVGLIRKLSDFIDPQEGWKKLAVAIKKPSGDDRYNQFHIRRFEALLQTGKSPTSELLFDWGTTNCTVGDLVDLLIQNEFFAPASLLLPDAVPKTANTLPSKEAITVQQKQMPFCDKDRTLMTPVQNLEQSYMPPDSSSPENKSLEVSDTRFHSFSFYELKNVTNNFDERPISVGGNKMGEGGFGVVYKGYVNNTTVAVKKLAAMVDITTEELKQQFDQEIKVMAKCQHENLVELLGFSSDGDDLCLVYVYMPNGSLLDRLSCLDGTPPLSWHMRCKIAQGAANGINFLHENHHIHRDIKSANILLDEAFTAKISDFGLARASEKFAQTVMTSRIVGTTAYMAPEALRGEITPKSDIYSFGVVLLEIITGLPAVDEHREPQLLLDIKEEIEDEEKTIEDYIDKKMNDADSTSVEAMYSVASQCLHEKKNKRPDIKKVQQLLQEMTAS
Conditions: at 1 µM.

For experiment [2], the target named is T1, Interleukin-1 receptor-associated kinase 4 (Homo sapiens). The following applies: at 10 µM.
Experiment [3] has as its target Insulin receptor-related protein (Homo sapiens) (UniProt P14616). Conditions: at 1 µM.
For experiment [4] the target is unchanged. The following applies: at 10 µM.
Experiment [5] addresses T2, Tyrosine-protein kinase ITK/TSK (Homo sapiens) (UniProt Q08881).
T2 sequence (whole entry): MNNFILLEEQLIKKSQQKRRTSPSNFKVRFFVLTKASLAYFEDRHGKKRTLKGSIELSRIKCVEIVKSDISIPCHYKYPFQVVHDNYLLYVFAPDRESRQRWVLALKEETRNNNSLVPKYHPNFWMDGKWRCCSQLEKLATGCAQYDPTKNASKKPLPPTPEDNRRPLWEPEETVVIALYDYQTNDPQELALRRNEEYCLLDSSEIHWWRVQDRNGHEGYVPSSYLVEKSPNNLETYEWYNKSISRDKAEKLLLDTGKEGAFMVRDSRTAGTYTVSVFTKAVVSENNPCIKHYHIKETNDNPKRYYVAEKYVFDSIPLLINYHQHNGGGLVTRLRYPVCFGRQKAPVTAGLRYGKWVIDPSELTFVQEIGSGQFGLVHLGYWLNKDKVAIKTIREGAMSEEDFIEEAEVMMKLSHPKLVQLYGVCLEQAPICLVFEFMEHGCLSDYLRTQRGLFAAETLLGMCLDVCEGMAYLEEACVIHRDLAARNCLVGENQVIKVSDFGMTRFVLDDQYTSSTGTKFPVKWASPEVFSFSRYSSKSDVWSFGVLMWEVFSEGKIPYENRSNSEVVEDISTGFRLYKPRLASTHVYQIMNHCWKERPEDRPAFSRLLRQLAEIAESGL
The following applies: at 1 µM.

Experiment [6] concerns the target T2, Tyrosine-protein kinase ITK/TSK (Homo sapiens). Conditions: at 10 µM.
In experiment [7] the target is Tyrosine-protein kinase JAK2 (Homo sapiens) (UniProt O60674). The following applies: at 1 µM.
The target is the same in experiment [8]. The following applies: at 10 µM.
Experiment [9] addresses T3, Tyrosine-protein kinase JAK3 (Homo sapiens) (UniProt P52333).
T3 sequence (whole entry): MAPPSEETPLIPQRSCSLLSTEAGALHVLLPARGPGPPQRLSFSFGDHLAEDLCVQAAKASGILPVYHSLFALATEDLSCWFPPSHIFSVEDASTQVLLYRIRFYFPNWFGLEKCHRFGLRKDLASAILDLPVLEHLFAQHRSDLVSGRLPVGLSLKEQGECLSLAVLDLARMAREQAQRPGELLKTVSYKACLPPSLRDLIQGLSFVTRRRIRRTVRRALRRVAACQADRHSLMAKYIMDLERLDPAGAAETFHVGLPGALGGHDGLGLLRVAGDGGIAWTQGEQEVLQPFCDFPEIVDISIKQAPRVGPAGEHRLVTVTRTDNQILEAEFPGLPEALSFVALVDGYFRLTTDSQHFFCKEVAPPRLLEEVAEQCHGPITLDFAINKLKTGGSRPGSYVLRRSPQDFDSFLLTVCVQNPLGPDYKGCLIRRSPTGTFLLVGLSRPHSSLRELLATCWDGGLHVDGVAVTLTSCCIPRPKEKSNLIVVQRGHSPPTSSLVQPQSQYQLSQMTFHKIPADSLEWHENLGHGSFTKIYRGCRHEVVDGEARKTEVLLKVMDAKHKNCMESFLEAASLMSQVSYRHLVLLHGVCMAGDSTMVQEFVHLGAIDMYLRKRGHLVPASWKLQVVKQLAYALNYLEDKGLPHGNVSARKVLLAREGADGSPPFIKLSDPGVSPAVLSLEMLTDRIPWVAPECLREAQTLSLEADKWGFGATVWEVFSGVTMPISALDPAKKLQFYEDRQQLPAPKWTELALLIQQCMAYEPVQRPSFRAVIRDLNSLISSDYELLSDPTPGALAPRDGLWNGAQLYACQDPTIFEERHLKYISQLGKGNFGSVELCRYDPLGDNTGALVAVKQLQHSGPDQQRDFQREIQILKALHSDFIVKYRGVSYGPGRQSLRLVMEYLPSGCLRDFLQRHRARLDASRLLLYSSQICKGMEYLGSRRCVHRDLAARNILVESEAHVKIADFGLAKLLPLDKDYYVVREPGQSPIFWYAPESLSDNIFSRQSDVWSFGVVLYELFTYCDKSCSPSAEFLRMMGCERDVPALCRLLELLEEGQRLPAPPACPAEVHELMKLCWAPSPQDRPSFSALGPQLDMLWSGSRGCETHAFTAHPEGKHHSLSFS
Conditions: at 1 µM.

Experiment [10] has as its target T3, Tyrosine-protein kinase JAK3 (Homo sapiens). Conditions: at 10 µM.
Experiment [11] concerns the target Mitogen-activated protein kinase 8 (Homo sapiens) (UniProt P45983). Conditions: at 1 µM.
The target is the same in experiment [12]. Conditions: at 10 µM.
Experiment [13] has as its target Mitogen-activated protein kinase 9 (Homo sapiens) (UniProt P45984). Conditions: at 1 µM.
Experiment [14] shares this target. Conditions: at 10 µM.
The target in experiment [15] is Mitogen-activated protein kinase 10 (Homo sapiens) (UniProt P53779). The following applies: at 1 µM.
Experiment [16] has the same target. Conditions: at 10 µM.
In experiment [17] the target is Vascular endothelial growth factor receptor 2 (Homo sapiens) (UniProt P35968). The following applies: at 1 µM.
Experiment [18] has the same target. The following applies: at 10 µM.
Experiment [19] concerns the target LIM domain kinase 1 (Homo sapiens) (UniProt P53667). Conditions: at 1 µM.
The target is the same in experiment [20]. The following applies: at 10 µM.

This passage reports residual activity results from ChEMBL document CHEMBL2218924, “A broad activity screen in support of a chemogenomic map for kinase signalling research and drug discovery” (Biochem J, 2013).

Sequence of LIM domain kinase 1 (Homo sapiens) (P53667 whole entry, looked up, the tested form may be a part): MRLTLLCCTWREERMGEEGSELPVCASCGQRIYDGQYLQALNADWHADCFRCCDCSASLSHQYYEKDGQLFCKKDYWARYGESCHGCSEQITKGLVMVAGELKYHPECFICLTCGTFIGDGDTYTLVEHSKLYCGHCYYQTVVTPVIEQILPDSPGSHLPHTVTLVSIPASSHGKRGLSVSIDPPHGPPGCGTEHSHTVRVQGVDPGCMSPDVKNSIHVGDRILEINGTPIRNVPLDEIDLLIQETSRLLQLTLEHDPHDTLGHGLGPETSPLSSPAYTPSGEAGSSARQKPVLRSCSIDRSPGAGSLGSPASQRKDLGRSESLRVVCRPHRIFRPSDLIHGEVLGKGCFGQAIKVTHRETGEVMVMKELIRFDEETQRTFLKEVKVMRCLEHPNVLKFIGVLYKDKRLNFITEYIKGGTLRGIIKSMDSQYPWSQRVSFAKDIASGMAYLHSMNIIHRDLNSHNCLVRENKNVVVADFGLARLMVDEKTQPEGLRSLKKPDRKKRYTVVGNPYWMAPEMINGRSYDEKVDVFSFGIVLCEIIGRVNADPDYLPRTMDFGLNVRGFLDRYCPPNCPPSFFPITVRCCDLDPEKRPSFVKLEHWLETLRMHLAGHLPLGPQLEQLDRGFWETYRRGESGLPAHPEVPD
Sequence of Mitogen-activated protein kinase 9 (Homo sapiens) (P45984 whole entry, looked up): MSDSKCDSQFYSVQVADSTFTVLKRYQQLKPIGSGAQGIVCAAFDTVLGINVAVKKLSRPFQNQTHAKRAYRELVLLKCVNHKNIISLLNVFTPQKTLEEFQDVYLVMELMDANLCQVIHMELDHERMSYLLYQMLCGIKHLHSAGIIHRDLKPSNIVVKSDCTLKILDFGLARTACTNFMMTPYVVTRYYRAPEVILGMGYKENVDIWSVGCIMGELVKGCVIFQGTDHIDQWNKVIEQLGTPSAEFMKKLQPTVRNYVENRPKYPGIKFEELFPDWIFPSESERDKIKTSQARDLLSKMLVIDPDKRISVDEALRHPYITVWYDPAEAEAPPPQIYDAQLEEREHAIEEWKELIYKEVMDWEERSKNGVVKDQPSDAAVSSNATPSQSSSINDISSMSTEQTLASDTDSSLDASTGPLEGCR
Sequence of Tyrosine-protein kinase JAK2 (Homo sapiens) (O60674 whole entry): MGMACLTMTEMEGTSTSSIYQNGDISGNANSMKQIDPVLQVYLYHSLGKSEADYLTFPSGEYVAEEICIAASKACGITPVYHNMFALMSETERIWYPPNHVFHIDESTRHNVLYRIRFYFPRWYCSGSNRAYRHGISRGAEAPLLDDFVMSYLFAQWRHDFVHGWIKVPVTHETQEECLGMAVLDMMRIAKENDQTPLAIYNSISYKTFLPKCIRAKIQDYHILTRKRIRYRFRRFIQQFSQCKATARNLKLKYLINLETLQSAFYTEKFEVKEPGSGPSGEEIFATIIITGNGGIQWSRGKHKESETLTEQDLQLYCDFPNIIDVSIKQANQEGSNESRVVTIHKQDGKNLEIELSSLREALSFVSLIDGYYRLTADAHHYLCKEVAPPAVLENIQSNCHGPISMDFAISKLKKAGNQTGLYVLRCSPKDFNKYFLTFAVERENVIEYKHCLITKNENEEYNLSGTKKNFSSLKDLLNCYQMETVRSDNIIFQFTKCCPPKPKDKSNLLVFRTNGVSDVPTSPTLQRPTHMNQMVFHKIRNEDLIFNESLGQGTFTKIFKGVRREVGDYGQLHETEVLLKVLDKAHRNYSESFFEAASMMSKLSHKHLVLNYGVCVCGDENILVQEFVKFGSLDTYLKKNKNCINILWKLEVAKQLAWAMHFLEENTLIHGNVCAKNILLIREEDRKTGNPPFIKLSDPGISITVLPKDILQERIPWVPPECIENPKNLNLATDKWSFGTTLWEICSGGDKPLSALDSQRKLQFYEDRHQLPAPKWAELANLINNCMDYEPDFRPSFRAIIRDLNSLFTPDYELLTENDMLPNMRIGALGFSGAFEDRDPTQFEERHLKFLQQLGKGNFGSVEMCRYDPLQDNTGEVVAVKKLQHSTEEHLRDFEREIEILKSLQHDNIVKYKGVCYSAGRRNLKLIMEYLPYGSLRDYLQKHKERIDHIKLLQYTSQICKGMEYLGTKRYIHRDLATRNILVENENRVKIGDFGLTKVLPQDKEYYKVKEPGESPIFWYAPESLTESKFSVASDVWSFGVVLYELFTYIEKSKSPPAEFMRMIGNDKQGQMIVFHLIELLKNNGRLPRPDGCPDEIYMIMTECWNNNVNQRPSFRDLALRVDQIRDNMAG
Sequence of Vascular endothelial growth factor receptor 2 (Homo sapiens) (P35968 whole entry): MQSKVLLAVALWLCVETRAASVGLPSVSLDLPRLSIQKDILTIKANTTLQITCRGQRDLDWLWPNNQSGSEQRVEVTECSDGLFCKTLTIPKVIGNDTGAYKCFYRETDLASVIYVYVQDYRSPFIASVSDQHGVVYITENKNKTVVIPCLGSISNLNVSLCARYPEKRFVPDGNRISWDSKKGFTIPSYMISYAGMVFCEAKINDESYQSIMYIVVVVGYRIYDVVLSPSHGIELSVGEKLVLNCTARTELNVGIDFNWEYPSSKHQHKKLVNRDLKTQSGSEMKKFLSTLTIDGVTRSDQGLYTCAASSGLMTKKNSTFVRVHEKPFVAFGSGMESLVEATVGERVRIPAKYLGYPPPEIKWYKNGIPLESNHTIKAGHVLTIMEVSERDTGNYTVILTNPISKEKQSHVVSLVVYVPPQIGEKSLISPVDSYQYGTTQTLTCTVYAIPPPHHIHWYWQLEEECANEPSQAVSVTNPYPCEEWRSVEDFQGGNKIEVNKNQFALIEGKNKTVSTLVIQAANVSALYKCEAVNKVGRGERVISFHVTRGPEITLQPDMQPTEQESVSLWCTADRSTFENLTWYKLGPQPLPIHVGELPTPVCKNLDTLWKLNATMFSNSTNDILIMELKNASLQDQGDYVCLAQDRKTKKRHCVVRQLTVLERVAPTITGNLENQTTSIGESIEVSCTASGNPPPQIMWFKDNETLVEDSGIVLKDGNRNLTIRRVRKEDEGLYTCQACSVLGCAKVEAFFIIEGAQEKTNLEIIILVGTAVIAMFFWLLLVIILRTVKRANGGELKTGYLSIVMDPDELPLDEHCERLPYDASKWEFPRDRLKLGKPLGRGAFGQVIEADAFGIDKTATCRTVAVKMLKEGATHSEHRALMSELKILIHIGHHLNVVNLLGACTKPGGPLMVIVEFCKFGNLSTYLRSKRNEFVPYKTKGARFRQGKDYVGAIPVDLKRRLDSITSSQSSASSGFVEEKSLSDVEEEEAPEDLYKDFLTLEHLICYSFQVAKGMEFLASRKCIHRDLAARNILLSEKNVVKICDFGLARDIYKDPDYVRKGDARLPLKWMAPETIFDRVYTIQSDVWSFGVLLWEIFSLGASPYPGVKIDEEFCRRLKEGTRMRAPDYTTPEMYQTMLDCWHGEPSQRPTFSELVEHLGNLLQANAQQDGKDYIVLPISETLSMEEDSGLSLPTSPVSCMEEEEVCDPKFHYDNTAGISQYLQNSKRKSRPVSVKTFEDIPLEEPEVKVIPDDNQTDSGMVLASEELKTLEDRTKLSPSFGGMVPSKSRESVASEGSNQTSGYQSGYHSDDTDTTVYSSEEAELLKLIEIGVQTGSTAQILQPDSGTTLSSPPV
Sequence of Insulin receptor-related protein (Homo sapiens) (P14616 27-742 limits assumed): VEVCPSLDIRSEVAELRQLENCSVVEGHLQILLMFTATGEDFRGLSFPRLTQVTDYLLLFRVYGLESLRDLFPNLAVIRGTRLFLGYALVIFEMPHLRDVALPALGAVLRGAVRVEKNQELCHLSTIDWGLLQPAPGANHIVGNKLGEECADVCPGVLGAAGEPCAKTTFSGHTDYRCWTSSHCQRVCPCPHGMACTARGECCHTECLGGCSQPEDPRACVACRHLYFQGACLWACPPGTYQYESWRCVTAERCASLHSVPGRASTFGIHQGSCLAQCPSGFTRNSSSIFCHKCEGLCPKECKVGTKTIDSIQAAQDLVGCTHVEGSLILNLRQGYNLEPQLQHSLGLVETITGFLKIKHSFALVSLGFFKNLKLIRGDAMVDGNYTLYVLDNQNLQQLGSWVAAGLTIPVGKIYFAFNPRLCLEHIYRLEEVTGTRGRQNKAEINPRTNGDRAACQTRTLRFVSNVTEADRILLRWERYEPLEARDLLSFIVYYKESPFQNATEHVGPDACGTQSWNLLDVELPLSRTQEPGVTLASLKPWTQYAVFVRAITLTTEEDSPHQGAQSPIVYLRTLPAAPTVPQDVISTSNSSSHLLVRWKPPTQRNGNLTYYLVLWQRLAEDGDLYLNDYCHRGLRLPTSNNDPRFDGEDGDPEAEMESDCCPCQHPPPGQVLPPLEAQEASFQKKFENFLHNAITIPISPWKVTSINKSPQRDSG
Sequence of Insulin receptor-related protein (Homo sapiens) (P14616 747-1297 limits assumed): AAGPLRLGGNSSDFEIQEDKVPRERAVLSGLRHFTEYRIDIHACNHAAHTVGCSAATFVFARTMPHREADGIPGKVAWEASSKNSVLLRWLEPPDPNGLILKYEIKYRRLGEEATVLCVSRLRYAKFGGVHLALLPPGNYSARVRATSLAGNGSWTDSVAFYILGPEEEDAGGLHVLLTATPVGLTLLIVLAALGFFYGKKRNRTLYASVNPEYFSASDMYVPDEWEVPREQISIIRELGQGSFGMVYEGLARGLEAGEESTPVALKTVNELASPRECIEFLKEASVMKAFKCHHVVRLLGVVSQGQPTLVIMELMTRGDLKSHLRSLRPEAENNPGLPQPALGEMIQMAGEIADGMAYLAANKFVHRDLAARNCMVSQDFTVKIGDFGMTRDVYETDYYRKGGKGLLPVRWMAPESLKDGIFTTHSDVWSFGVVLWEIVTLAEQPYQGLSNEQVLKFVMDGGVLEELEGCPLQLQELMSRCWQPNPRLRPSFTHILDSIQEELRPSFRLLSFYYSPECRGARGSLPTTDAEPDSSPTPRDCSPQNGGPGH

Consider `COC(=O)[C@@]1(O)C[C@H]2O[C@]1(C)n1c3ccccc3c3c4c(c5c6ccccc6n2c5c31)C(=O)NC4`, for which the residual activity in [1] was -2%; in experiment [2], 0%; in [3], 6%; in experiment [4] it was 1%; in experiment [5], 15%; in experiment [6], 1%. In addition, the residual activity was 2% in [7]; -1% in experiment [8]; 0% in experiment [9]; 0% in experiment [10]; -12% in experiment [11]; -20% in [12]. Moreover, the residual activity in [13] is 5%; in [14], -11%; in experiment [15], -3%; in [16], -1%; in experiment [17], 3%; in experiment [18] it was 0%. Moreover, the residual activity is 6% in [19] and 3% in experiment [20].
Consider `C[S+]([O-])c1ccc(-c2nc(-c3ccc(F)cc3)c(-c3ccncc3)[nH]2)cc1` (configuration not stated), for which the residual activity in [1] is 113%; in [2] it was 86%; in experiment [3], 109%; in [4] it was 56%; in experiment [5] it was 100%; in experiment [6] it was 104%. Also, the residual activity is 112% in experiment [7]; 119% in experiment [8]; 107% in [9]; 112% in experiment [10]; 111% in experiment [11]; 95% in [12]. Further, the residual activity came out at 74% in experiment [13]; 30% in experiment [14]; 107% in experiment [17]; 60% in [18]; 110% in experiment [19]; 82% in [20].
For the compound `N/C(=N\[N+](=O)[O-])N/N=C\c1ccc(-c2cccc([N+](=O)[O-])c2)o1`, the residual activity in experiment [1] is 100%; in [2] it was 85%; in experiment [7], 86%; in experiment [8], 85%; in [13], 100%; in experiment [14], 98%. Moreover, the residual activity in experiment [15] is 95%; in experiment [16] it was 79%; in experiment [17], 92%; in experiment [18] it was 84%.
Consider `CC(C)[C@H](CO)Nc1nc(Nc2cccc(Cl)c2)c2ncn(C(C)C)c2n1`, for which the residual activity amounted to 45% in experiment [1]; 9% in experiment [2]; 83% in experiment [3]; 3% in experiment [4]; 68% in experiment [5]; 11% in experiment [6]. Besides, the residual activity worked out at 73% in experiment [8]; 90% in experiment [13]; 97% in [14]; 58% in experiment [18]; 98% in [19]; 90% in experiment [20].
As for `O=C1Nc2ccc3ncsc3c2/C1=C/c1c[nH]cn1`, the residual activity in [1] was determined as 41%; in experiment [2], 15%; in experiment [3], 119%; in experiment [4], 36%; in [5], 67%; in experiment [6] it was 21%. Further, the residual activity in [7] is 59%; in experiment [8], 18%; in experiment [9], 16%; in experiment [10], 3%; in [11] it was 63%; in [12] it was 22%. The residual activity in experiment [13] worked out at 71%; in experiment [14], 16%; in experiment [15], 20%; in [16], 20%; in experiment [17], 2%; in [18] it was 0%. Besides, the figures for the residual activity in experiment [19] and in experiment [20] were 55% and 10%, respectively.
As for `COc1ccc2c(c[n+](C)c3c4cc5c(cc4ccc23)OCO5)c1OC`, the residual activity stood at 83% in experiment [2]; 130% in experiment [3]; 76% in experiment [4]; 99% in experiment [5]; 91% in experiment [6]; 80% in experiment [7]. Further, the residual activity in experiment [8] was determined as 121%; in [9], 91%; in [10], 67%; in experiment [11], 100%; in experiment [12], 64%; in experiment [15] it was 81%. Besides, the residual activity in experiment [16] turned out to be 63%; in [18], 90%; in [20], 87%.
Take `COc1cc2ncnc(Nc3ccc(OCc4ccccc4)cc3)c2cc1OC`: the residual activity worked out at 127% in experiment [1]; 92% in experiment [2]; 125% in [3]; 57% in experiment [4]; 107% in experiment [5]; 99% in experiment [6]. The residual activity in experiment [7] was found to be 110%; in experiment [8], 90%; in experiment [9], 101%; in experiment [10], 100%; in experiment [11], 102%; in [12] it was 101%. Moreover, the residual activity turned out to be 106% in experiment [13]; 101% in experiment [14]; 106% in [15]; 110% in [16]; 60% in experiment [17]; 11% in [18]. Also, the results for the residual activity in experiment [19] and in [20] were 110% and 70%, respectively.
For the compound `COc1cc(OC)c(/C=C2\C(=O)Nc3ccccc32)c(OC)c1`, the residual activity in experiment [1] came to 81%; in [2], 75%; in [3], 101%; in experiment [4], 98%; in experiment [5], 101%; in [6] it was 93%. Besides, the residual activity in [8] came out at 94%; in experiment [9], 105%; in experiment [10], 100%; in experiment [13], 89%; in experiment [14], 88%; in [15], 85%. Besides, the residual activity amounted to 103% in experiment [16]; 96% in [17]; 91% in experiment [18]; 83% in experiment [19]; 83% in [20].
